Bioassay records as filed in PubChem BioAssay.
V-ATPase pHluor = regulators of yeast V-ATPase proton transport; response, % at 10 µM; S. cerevisiae, pHLuorin cytosolic pH fluorescence; AID 504577; 0.37% of 350,000 active; in the data active = response mostly above about 7.3%, no sharp cut-off; inactive = mostly below about 5.4%; also: actives read high
CRFR2-BP ag = CRF-BP/CRF-R2 complex agonism; 0.46% of 350,000 active; HEK293 CRF-R2/CRF-BP, calcium dye fluorescence (FLIPR); percent of saturating CRF peptide response; AID 588473; activation, % at 13.2 µM;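 active = activation of at least 50%, plus an integration ratio under a set limit after plate pattern correction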
CRFBP-R2 block = CRF-BP/CRF-R2 complex antagonism. HEK293 CRF-R2/CRF-BP, CRF-induced calcium fluorescence. inhibition, % at 11.8 µM. 0.59% of 350,000 active. AID 588475;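 active = inhibition of the ligand-induced calcium signal above about 50% at the single tested concentration, limit read from the data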
NTR1 agonist = NTR1 (human) agonism. AID 493036. activation, % at 20 µM. 0.17% of 330,000 active. P30989. NTR1-U2OS beta-arrestin-GFP spot imaging, agonist mode;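 active = activation at or above 40% of the spot to cytoplasm intensity ratio, with at least 20 cells analyzed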
Target sequence (P30989 whole entry, looked up): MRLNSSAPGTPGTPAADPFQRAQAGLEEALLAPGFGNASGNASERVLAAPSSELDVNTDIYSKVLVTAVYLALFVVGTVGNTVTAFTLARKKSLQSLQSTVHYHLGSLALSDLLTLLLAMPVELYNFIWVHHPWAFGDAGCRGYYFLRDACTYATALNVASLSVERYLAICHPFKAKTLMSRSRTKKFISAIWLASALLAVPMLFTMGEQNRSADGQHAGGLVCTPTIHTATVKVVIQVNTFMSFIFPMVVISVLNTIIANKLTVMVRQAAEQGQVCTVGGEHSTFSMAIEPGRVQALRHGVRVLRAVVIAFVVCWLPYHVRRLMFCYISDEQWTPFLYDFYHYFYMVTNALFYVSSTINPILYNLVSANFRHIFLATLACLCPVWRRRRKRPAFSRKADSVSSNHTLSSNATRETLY
A number is an active result; i = inactive; nt = no result given. Rows were chosen to be rich in hits. Some 1.5% of all compounds tested hit in one or more screens of this group.

SMILES | V-ATPase pHluor | CRFR2-BP ag | CRFBP-R2 block | NTR1 agonist
O=C(Nc1ccccc1C(=O)Nc1ccccc1C(=O)O)c1ccccc1 | i | i | 53 | i
Oc1[nH]c2ccccc2c1N=Nc1ccc(F)cc1 | i | 62 | i | i
Nc1c(-c2cccc([N+](=O)[O-])c2)nc2ccccn12 | i | i | i | i
C[C@H](CO)N1C[C@H](C)[C@@H](CN(C)C(=O)c2ccc3ccn(C)c3c2)OCc2cn(nn2)CCCC1=O | i | i | 63 | nt
CCCCOc1ccc(C(=O)N/N=C/c2ccc(OCCN3CCCCC3)c(OC)c2)cc1 | i | i | i | i
COc1ccc(OCC(=O)Nc2ccc(C(=O)Nc3ccccc3C(=O)O)cc2)cc1 | i | i | i | i
COCCn1c(SCC(=O)Nc2cc(C)on2)nnc1-c1ccccc1 | i | i | i | i
Cc1cc(C)c(S(=O)(=O)Nc2ccc3c4c(cccc24)CC3)c(C)c1 | i | i | i | i
CN1CCCCCC1=Nc1ccc([N+](=O)[O-])cc1 | i | i | i | i
CS(=O)(=O)N1CCc2cc(S(=O)(=O)N3CCN(Cc4ccc5c(c4)OCO5)CC3)ccc21 | i | i | 57 | i
CN(CC(=O)Nc1ccc(Cl)c(C(F)(F)F)c1)C(=O)c1ccccc1SCC(=O)N1CCCC1 | i | i | i | nt
CC(C)(CNC(=O)c1ccc(Br)o1)CNC(=O)c1ccc(Br)o1 | i | i | 76 | i
Cc1cccc(NC(=O)c2ccc(S(=O)(=O)NCc3cccnc3)cc2)c1 | i | i | i | i
O=C(Nc1nc(-c2ccccc2)cs1)c1ccccc1NS(=O)(=O)c1ccc(F)cc1 | i | 65 | 101 | i
CCc1oc2ccccc2c1C(=O)c1cc(Br)c(O)c(Br)c1 | i | i | 55 | i
N#C/C(=C\c1ccccc1C(=O)O)c1nc2ccccc2[nH]1 | i | i | i | i
CCOc1cnn(Cc2ccccc2)c(=O)c1SCc1ccccc1 | i | i | i | i
CCOCc1cc(CN2CCCC(CNC(=O)c3ccco3)C2)ccc1OC (stereo unspecified) | i | i | 76 | i
CCCCc1ccc(N/C(N)=N/c2nc(C)cc(C)n2)cc1 | i | 102 | i | i
CCCN(CC(=O)Nc1ccccc1C)C(=O)c1ccc(NC2CC2)c([N+](=O)[O-])c1 | i | i | i | i
Cc1ccc(/C=C/c2nnc(-c3ccccc3)o2)cc1 | i | i | i | i
O=C(CSc1nnc(CNC(=O)c2ccccc2)o1)NCC1CCCO1 (stereo unspecified) | i | i | i | i
O=C(COc1ccccc1)NCc1ccco1 | i | i | 65.3 | nt
CCOC(=O)[C@@H]1[C@H]2COc3ccccc3[C@@H]2N2C(=O)N(c3cccc(C)c3)C(=O)[C@]12C | i | i | i | i
COc1ccc(/C=C2\SC(=S)N(CC(=O)NC3C=CS(=O)(=O)C3)C2=O)cc1 (stereo unspecified) | i | i | i | i
SMILES | V-ATPase pHluor | CRFR2-BP ag | CRFBP-R2 block | NTR1 agonist
Cc1cc(NC(=O)CN2CCN(S(=O)(=O)c3ccc4ccccc4c3)CC2)no1 | i | i | 50 | i
COc1ccc(O)c(CN2CCCC(N3CCc4ccccc4C3)C2)c1 (stereo unspecified) | i | i | i | i
Cc1cc(C)n(C(C)CC(=O)Nc2ccc(-c3ccno3)cc2)n1 (stereo unspecified) | i | i | i | i
Cc1cc(C)n(CCC(=O)N=Nc2c(O)[nH]c3ccc(Br)cc23)n1 | i | i | 93 | i
COc1ccc(/C(O)=C2/C(=O)C(=O)N(CCN(C)C)C2c2cccnc2)cc1OC (stereo unspecified) | i | i | i | i
O=C(O)c1ccc(/C=N/Nc2cccc(C(F)(F)F)c2)cc1 | i | i | 76 | i
O=C(O)c1ccc(N/N=C/c2ccc(-c3ccccc3)cc2)cc1 | i | i | i | nt
O=C(Cn1ncc2c([nH]c3ccccc32)c1=O)NCC1CCN(Cc2ccccc2F)CC1 | i | i | 70 | i
NC(=O)CN1C(=O)C(=O)N(Cc2cccc(C(F)(F)F)c2)C1=O | i | i | i | i
CN(C)c1ccc(C=C2SC(=S)NC2=O)cc1 | i | 132 | i | nt
COc1ccc(S(=O)(=O)N(C)C[C@H]2Oc3c(NC(=O)c4ccncc4)cccc3C(=O)N([C@H](C)CO)C[C@@H]2C)cc1 | i | i | i | i
COC(CNC(=O)[C@H](Cc1ccccc1)N1Cc2ccccc2C1=O)OC | i | i | i | i
Cc1ccc(NC(=O)CSc2nnc(-c3ccc(S(=O)(=O)N4CCCC4)cc3)o2)cc1C | i | i | i | 46
COc1ccccc1C(=O)NC(CCSC)C(=O)NC1CCCCCC1 (stereo unspecified) | i | i | 101 | i
COc1ccccc1C(=O)NC(CCSC)C(=O)NC1CC1 (stereo unspecified) | i | i | i | i
CC1(Cc2ccc3c(c2)OCO3)NC(=O)NC1=O (stereo unspecified) | i | i | 56 | i
O=c1[nH]c(=S)[nH]c2c1C(c1ccc(Br)cc1)c1c([nH]c(=S)[nH]c1=O)O2 | 147 | i | i | nt
CCn1c(C(=O)O)c(S(=O)(=O)c2ccc(Cl)cc2)c2ccccc21 | i | i | i | i
O=C(O)c1ccc(C2SCC(=O)N2Cc2ccccc2)cc1 (stereo unspecified) | i | i | i | i
CCOc1ccc(N(C)c2ccc(/C=C3/SC(=S)NC3=O)cc2)cc1 | i | 68 | i | i
CCOC(=O)c1cc(Cl)c2c(ccc3ccccc32)n1 | i | i | i | nt
Cc1ccc(N/C(N)=N/c2nc(C)cc(C)n2)cc1 | i | 55 | i | i
COc1cc(CC(=O)OCC(=O)NC2CC2)cc(OC)c1OC | i | i | i | i
O=C1C2C3C=CC(C3)C2C(=O)N1/N=C/c1cn(Cc2ccccc2)c2ccccc12 (stereo unspecified) | 13.5 | i | i | i
Cc1ccc(C(=O)CSC2=C(C#N)C(c3ccco3)CC(=O)N2)c(C)c1 (stereo unspecified) | i | 57 | i | i
SMILES | V-ATPase pHluor | CRFR2-BP ag | CRFBP-R2 block | NTR1 agonist
Cc1cc(SCC(=O)Nc2cccc(S(N)(=O)=O)c2)c(C)cc1Br | i | i | 102.9 | i
COc1ccc(-n2ncc(C(C)NS(=O)(=O)c3ccc(C)s3)c2C)cc1 (stereo unspecified) | i | i | i | i
CCOc1ccc(NS(=O)(=O)c2ccc(C(=O)NCC3(N4CCCCC4)CCCCC3)cc2)cc1 | i | 62 | i | i
CCOC(=O)c1ccc(CNC(=O)Cn2nnc(-c3ccccc3)n2)o1 | i | 143 | i | i
O=C1C=C(c2cccc3c2sc2ccccc23)C[C@@H](c2ccc(Cl)cc2)C1 | i | i | i | i
O=C(CCl)Nc1c2c(nn1-c1ccccc1)CSC2 | i | i | i | i
CC(=O)NNC(=O)c1[nH]c2ccc(Br)cc2c1-c1ccccc1 | i | i | i | i
CN1C(=O)C(N=Nc2ccc([N+](=O)[O-])cc2)SC1=S (stereo unspecified) | i | 70 | 68 | nt
CCc1nc(NC(=O)c2sc(C)nc2C)sc1C(=O)OC | i | i | i | i
Oc1[nH]c2ccccc2c1N=Nc1ccccc1 | i | i | i | i
COc1ccc(N=C2NC(=O)S/C2=C\c2ccc(N(C)C)cc2)cc1 | i | 98 | i | i
